Only some compounds are listed: those with a hit (about 1.3% of all), similar ones and a draw of the others.
SARS 3CLpro inh: SARS-CoV 3CLpro protease inhibition. P0C6X7. recombinant SARS-CoV 3CLpro, quenched FRET peptide cleavage. inhibition, % at 6 µM. actives 0.14% (n = 290,000); in the data active = inhibition above about 12%
CCHF vOTU inh-1: blocks the CCHF virus ovarian tumor domain protease; CCHFV vOTU protease, Pep-AMC fluorescence; actives 0.55% (n = 370,000); inhibition, % at 11.5 µM
TcdB GH inh: TcdB glycohydrolase inhibition; P18177; inhibition, % at 9.99 µM; TcdB glycohydrolase enzymatic assay, plate reader; actives 0.24% (n = 350,000); AID 652162; in the data active = inhibition above about 10%
DUSP3 inh: DUSP3 (human) phosphatase inhibition; inhibition, % at 13.3 µM; actives 0.52% (n = 290,000); P51452; recombinant VHR phosphatase, pNPP absorbance; in the data active = inhibition above about 50%
BH1578 lux ind: quorum light induction in luxS cqsA deficient V. cholerae; AID 588436; actives 0.16% (n = 350,000); V. cholerae BH1578 lux reporter, luminescence, 6 h; activation, % at 18.7 µM; in the data active = activation mostly above about 9.7%, no sharp cut-off
PriA SSB inh: blocks PriA binding to SSB C-terminal tail | AlphaScreen SSBct-PriA binding, biotinylated peptide | inhibition, % at 33 µM | actives 0.6% (n = 430,000); in the data active = inhibition mostly above about 37%, no sharp cut-off; inactive = mostly below about 20%
CCHF vOTU inh-2: confirmation of CCHF virus vOTU protease inhibitors. shares compounds with CCHF vOTU inh-1. Recombinant CCHFV vOTU, Pep-AMC fluorescence. inhibition, % at 11.5 µM. actives 17% (n = 1,900). AID 686976
Hits are given with their value; . = inactive; / = not tested or not shown. Rule as the data show it, unless noted: active = inhibition above about 30%; inactive = the rest.

SMILES	SARS 3CLpro inh	CCHF vOTU inh-1	TcdB GH inh	DUSP3 inh	BH1578 lux ind	PriA SSB inh	CCHF vOTU inh-2
O=C(COC(=O)c1ccccc1SCC(=O)N1CCCC1)Nc1ccccc1C(F)(F)F	.	.	.	.	.	.	/
C=C1c2nc3ccccc3n2C=C(c2ccc(C)cc2)N1c1ccccc1	/	35	.	/	/	.	.
COc1ccc(NC(=O)[C@@H]2CCCN2C(=O)[C@@H]2Cc3ccccc3CN2C(=O)OC(C)(C)C)cc1	.	34.8	.	.	.	.	.
Cc1nc2c([nH]1)C1(CCN(Cc3ccccc3)CC1)C(C#N)=C(N)O2	.	40	/	.	.	.	.
NC1=C(Cl)C(=O)c2ccccc2C1=O	/	80.7	.	/	.	.	80.6
O=[N+]([O-])c1ccc(Cl)c(S(=O)(=O)NCCOc2cccc(C(F)(F)F)c2)c1	/	/	/	/	/	.	/
Cn1c(=O)c2c(-c3ccccc3)n(-c3ccc(N)cc3)cc2n(C)c1=O	/	98	.	/	/	/	92
CC(c1ccc(O)cc1)c1cn(C)c2ccccc12 (stereo unspecified)	/	.	/	/	/	/	/
CCC(COC)Oc1cc(NCc2ccccc2)c2ncn(C(C)C)c2c1 (stereo unspecified)	/	70	.	/	.	63	69
O=C(NCCCn1ccnc1)/C(=C/c1ccccc1)NC(=O)c1ccccc1	.	.	.	.	.	.	/
Cc1c(C)c(C)c(S(=O)(=O)NCC(c2cccn2C)N2CCCC2)c(C)c1C (stereo unspecified)	/	/	/	/	/	.	/
CCc1nnc(NC(=O)c2ccc3[nH]c(C)cc(=O)c3c2)s1	/	/	/	/	/	.	/
CCOC(=O)CCCCCC(=O)Nc1ccc2c(c1)C(=O)N([C@H](C)CO)C[C@H](C)[C@@H](CN(C)C(=O)Nc1ccccc1)OCCCC[C@@H](C)O2	/	38	.	/	.	/	.
CC(=O)Nc1ccc(SCC(=O)N(C(C)C)C(C)C)nn1	/	/	/	/	/	.	/
COc1ccccc1CC(=O)N1CCN(c2ccccn2)CC1	.	.	/	.	.	.	/
CCCCCn1c(NS(=O)(=O)c2ccc(F)cc2)c(S(=O)(=O)c2ccc(C)cc2)c2nc3ccccc3nc21	/	/	/	/	/	.	/
CCN1/C(=C\C=C(C(C)=O)C(C)=O)Sc2ccccc21	.	37	.	.	.	.	.
CCCCOCCCn1c(NS(=O)(=O)c2ccc(C)cc2)c(S(=O)(=O)c2ccc(C)cc2)c2nc3ccccc3nc21	/	/	/	/	/	.	/
O=C(CSc1nc2ccccc2s1)N1CCC(Cc2ccccc2)CC1	/	/	/	/	/	.	/
COc1ccccc1C1N(c2ccc(Cl)cc2)C(=O)C2CCCN21 (stereo unspecified)	.	.	/	.	.	.	/
C=CCCCCC[C@H](NC(C)=O)C(=O)O	/	/	/	/	/	.	/
COc1ccc(-c2c(-c3ccccc3)c(C(=O)C(=O)NCCCN(C)C)n3ccc4cc(OC)c(OC)cc4c23)cc1OC	.	32.6	.	.	.	.	.
CC(=C\c1ccccc1)/C=C1/SC(=S)N(C(C(=O)O)C(C)C)C1=O (stereo unspecified)	.	32	.	.	.	.	.
CN(C)CCNC(=O)Cn1nc(C(F)F)cc1C1CC1	.	.	/	.	.	.	/
Cc1ccc(-n2c(-c3cnccn3)n[nH]c2=S)cc1	.	29.6	.	.	.	.	.
SMILES	SARS 3CLpro inh	CCHF vOTU inh-1	TcdB GH inh	DUSP3 inh	BH1578 lux ind	PriA SSB inh	CCHF vOTU inh-2
COC(=O)c1sccc1NC(=O)c1cc(N2CCCCC2)ncn1	/	/	/	/	/	.	/
Cc1ccccc1CSC1=NCCN1C(=O)c1ccccc1I	/	/	/	/	/	.	/
Cc1ccnc2nc(C(=O)Nc3nc(-c4ccccc4Cl)cs3)nn12	/	/	/	/	/	.	/
Cc1cc(-c2nnc(NC(=O)CCS(=O)(=O)c3ccc(Cl)cc3)o2)n(C)n1	/	/	/	/	/	.	/
CC(=O)c1cccc(NC(=O)c2csc3c2CCCCC3)c1	.	.	.	.	.	.	/
COc1ccc(NC(=O)Cn2nc(C(F)(F)F)c3c2CCCC3)c(OC)c1	.	30.5	/	.	.	.	.
CCOC(=O)c1c(CN(C)C)n(C)c2c(O)c(N=NC(N)=O)c3ccc(Br)cc3c12	.	36	.	.	.	.	.
COc1cccc(C(=O)N(C(=O)N2CCCCC2)c2ccc(C)cc2)c1OC	/	/	/	/	/	.	/
CCCCN(CC(O)COc1cccc(C)c1)CC(O)COc1cccc(C)c1 (stereo unspecified)	.	31	.	.	.	.	.
N#Cc1c(SCC(=O)NC2CCCCC2)nc2c(c1C(F)(F)F)CCCC2	/	/	/	/	/	.	/
CN(C)c1ccc(/C=N/NC(=O)c2cc(=O)[nH]c3ccccc23)cc1	.	32.5	.	.	.	/	.
Cc1noc(C)c1S(=O)(=O)N1CCC(Oc2ccc(C(F)(F)F)cn2)CC1	/	/	/	/	/	.	/
CC(C)(C)C(=O)NCc1ccnc(-c2cccs2)c1	/	/	/	/	/	.	/
O=C1c2ccccc2-c2nccnc21	.	.	/	.	.	.	/
CCCCNC(=O)C[C@@H]1C[C@@]2(C(=O)OC)CC(C)(C)CC=C2N(CCc2ccc(OC)c(OC)c2)C1=O	/	.	.	/	/	/	/
Cc1cc(C(=O)Nc2cccc(S(=O)(=O)N3CCOCC3)c2)c2ccccc2n1	/	35	.	/	.	.	.
CC(O)(c1ccc(F)c(F)c1)c1nc(-c2cccc(C(F)(F)F)c2)cs1 (stereo unspecified)	/	39.4	.	/	.	/	.
Cc1ccc(S(=O)(=O)Nc2ccccc2-c2ccccc2NS(=O)(=O)c2ccc(C)cc2)cc1	14.0	30.4	/	.	.	.	.
Cc1nc2scc(C)n2c(=O)c1S(=O)(=O)Nc1ccc(N2CCOCC2)c(Cl)c1	.	.	.	.	.	.	/
CCOC(=O)C(=CNc1cc(C)nn1-c1ccc(C)cc1)C(=O)OCC	.	29.9	/	.	.	.	.
O=C(Cc1cccs1)Nc1cnn(CC2CCOCC2)c1	/	/	/	/	/	.	/
COc1ccc(C2(CNC(=O)[C@@H]3CC=CCC3)CCCC2)cc1	/	/	/	/	/	.	/
CC(=O)Nc1ccc(S(=O)(=O)/N=C2\C(=O)c3ccccc3C([O-])=C2n2cc[n+](-c3ccccn3)c2)cc1	.	68	.	.	.	/	58
CC(C)(C)N(Cc1nc(-c2ccccc2)no1)C(=O)c1ccc2c(c1)OCO2	.	29.8	.	.	.	.	.
COc1ccc(OC)c2c1cc(C(=O)N[C@H](C(=O)N1CCC(C(=O)O)CC1)C(C)C)n2C	.	35.7	.	.	.	.	.
